# Results as given in PubChem BioAssay (EPA / NIEHS).
# “And” between values parts separate entries of the source, which are not always exact repeats. Equal entries are not always repeated. More than one record can exist for a structure, and the calls need not agree. The source made the active and inactive calls. How the source made its calls: active means hit-call score of the fitted dose curve at least 0.9, where 1 is the maximum; inactive means score below 0.9.
# Tests used:
# Settings in all cases: mRNA level, 48 h; actives raise or lower the signal
# [1] = read-out: ABC Transporter (ABCB1), ABCB1 (gene 5243); assay: LTEA_HepaRG_ABCB1: Life Technologies and Expression Analysis (LTEA) Assay for ABC Transporter (ABCB1) using HepaRG (AID 2283460)
# Procedure, shortened: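 ABCB1 transcript level measured by TaqMan qRT-PCR against three housekeeping genes after 48 h chemical exposure of differentiated HepaRG cells. Top concentration 100 uM, half-log steps, eight points, 0.5% DMSO vehicle; bidirectional fit relative to DMSO.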
# [2] = read-out: growth arrest and DNA damage 45 (GADD45B), GADD45B (gene 4616); assay: LTEA_HepaRG_GADD45B: Life Technologies and Expression Analysis (LTEA) Assay for growth arrest and DNA damage 45 (GADD45B) using HepaRG (AID 2283461)
# Procedure, shortened: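 Differentiated HepaRG cells, plated 48 h then switched to serum-free induction medium, were exposed 48 h in duplicate to eight half-log concentrations from 100 uM in 0.5% DMSO; mRNA quantified by qRT-PCR, normalized to ACTB/GAPDH/POLR2A, bidirectional fit versus DMSO.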
# [3] = read-out: ABC Transporter (ABCC3), ABCC3 (gene 8714); assay: LTEA_HepaRG_ABCC3: Life Technologies and Expression Analysis (LTEA) Assay for ABC Transporter (ABCC3) using HepaRG (AID 2283462)
# Procedure, shortened: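 HepaRG cells in serum-free induction medium were exposed for 48 h in duplicate to 8-point half-log concentrations topping at 100 uM in 0.5% DMSO. ABCC3 mRNA was measured by qRT-PCR normalized to ACTB, GAPDH and POLR2A, with bidirectional fitting versus DMSO.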
# [4] = read-out: ABC Transporter (ABCB11), ABCB11 (gene 8647); assay: LTEA_HepaRG_ABCB11: Life Technologies and Expression Analysis (LTEA) Assay for ABC Transporter (ABCB11) using HepaRG (AID 2283463)
# Procedure, shortened: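 ABCB11 transcript levels quantified by TaqMan qRT-PCR against three housekeeping genes after 48 h chemical exposure of HepaRG cultures. Concentrations up to 100 uM in half-log steps, 0.5% DMSO vehicle; both induction and suppression scored.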
# [5] = read-out: ABC Transporter (ABCC2), ABCC2 (gene 1244); assay: LTEA_HepaRG_ABCC2: Life Technologies and Expression Analysis (LTEA) Assay for ABC Transporter (ABCC2) using HepaRG (AID 2283464)
# Procedure, shortened: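 HepaRG cells were plated 48 h, switched to serum-free induction medium, then exposed in duplicate for 48 h to 8 concentrations (top 100 uM, half-log steps, 0.5% DMSO). ABCC2 mRNA was measured by qRT-PCR normalized to ACTB/GAPDH/POLR2A; bidirectional fitting versus DMSO.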
# [6] = read-out: Broad substrate specificity ATP-binding cassette transporter ABCG2 (Homo sapiens) (UniProt Q9UNQ0); assay: LTEA_HepaRG_ABCG2: Life Technologies and Expression Analysis (LTEA) Assay for ABC Transporter (ABCG2) using HepaRG (AID 2283465)
# Procedure, shortened: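 ABCG2 transcript was quantified by TaqMan qRT-PCR against three housekeeping genes in HepaRG cells. Cells were treated in duplicate for 48 h across an 8-point half-log series up to 100 uM, with 0.5% DMSO vehicle. Gain or loss versus DMSO was fit.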
# [7] = read-out: ATP-citrate lyase (ACLY), ACLY (gene 47); assay: LTEA_HepaRG_ACLY: Life Technologies and Expression Analysis (LTEA) Assay for ATP-citrate lyase (ACLY) using HepaRG (AID 2283466)
# Procedure, shortened: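 ACLY mRNA quantified by qRT-PCR on Fluidigm arrays against three housekeeping genes, after 48 h chemical treatment of HepaRG cells (top concentration 100 uM, half-log steps, 0.5% DMSO vehicle). Up- or down-regulation fitted relative to DMSO.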
# [8] = read-out: Peroxisomal acyl-coenzyme A oxidase 1 (ACOX1) gene, ACOX1 (gene 51); assay: LTEA_HepaRG_ACOX1: Life Technologies and Expression Analysis (LTEA) Assay for Peroxisomal acyl-coenzyme A oxidase 1 (ACOX1) gene using HepaRG (AID 2283467)
# Procedure, shortened: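 ACOX1 transcript levels were quantified by TaqMan qRT-PCR against three housekeeping genes after 48 h chemical exposure of differentiated human HepaRG cells. Exposure used eight half-log steps topping at 100 uM, 0.5% DMSO vehicle, in duplicate. Bidirectional curve fits were made relative to DMSO.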
# [9] = read-out: Alkaline Phosphatase, Placental (ALPP) gene, ALPP (gene 250); assay: LTEA_HepaRG_ALPP: Life Technologies and Expression Analysis (LTEA) Assay for Alkaline Phosphatase, Placental (ALPP) gene using HepaRG (AID 2283468)
# Procedure, shortened: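 Differentiated human HepaRG cells were plated and cultured 48 h, then exposed in duplicate for 48 h in serum-free induction medium to eight half-log concentrations from 100 uM in 0.5% DMSO. ALPP mRNA was measured by TaqMan qRT-PCR, normalized to ACTB, GAPDH, POLR2A.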
# [10] = read-out: Bcl-2 (BAD) gene, BAD (gene 572); assay: LTEA_HepaRG_BAD: Life Technologies and Expression Analysis (LTEA) Assay for Bcl-2 (BAD) gene using HepaRG (AID 2283469)
# Procedure, shortened: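 Read-out: qRT-PCR of BAD mRNA, normalized to three housekeeping genes. Human HepaRG cultures got 48 h chemical exposure in 0.5% DMSO, duplicate eight-point half-log series topping at 100 uM. Gain or loss of signal fitted versus DMSO vehicle.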
# [11] = read-out: Bcl-2 (BAX) gene, BAX (gene 581); assay: LTEA_HepaRG_BAX: Life Technologies and Expression Analysis (LTEA) Assay for Bcl-2 (BAX) gene using HepaRG (AID 2283470)
# Procedure, shortened: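 Human HepaRG cells treated in duplicate for 48 h across eight concentrations (max 100 uM, 0.5% DMSO); BAX expression measured by qRT-PCR.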
# [12] = read-out: adenosine kinase (ADK) gene, ADK (gene 132); assay: LTEA_HepaRG_ADK: Life Technologies and Expression Analysis (LTEA) Assay for adenosine kinase (ADK) gene using HepaRG (AID 2283471)
# Procedure, shortened: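 Following 48 h exposure of HepaRG cells in 0.5% DMSO (top concentration 100 uM, duplicate wells), ADK mRNA induction or suppression was measured by qRT-PCR, normalised to ACTB/GAPDH/POLR2A, and fitted bidirectionally relative to vehicle.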
# [13] = read-out: Alpha-fetoprotein (AFP) gene, AFP (gene 174); assay: LTEA_HepaRG_AFP: Life Technologies and Expression Analysis (LTEA) Assay for Alpha-fetoprotein (AFP) gene using HepaRG (AID 2283472)
# Procedure, shortened: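 Measures AFP mRNA change in HepaRG after 48 h chemical exposure (8 half-log concentrations, highest 100 uM, 0.5% DMSO). Fold change relative to DMSO, fitted in both directions.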
# [14] = read-out: Apolipoprotein A-V (APOA5) gene, APOA5 (gene 116519); assay: LTEA_HepaRG_APOA5: Life Technologies and Expression Analysis (LTEA) Assay for Apolipoprotein A-V (APOA5) gene using HepaRG (AID 2283474)
# Procedure, shortened: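 Differentiated human HepaRG cells were exposed in duplicate for 48 h to eight half-log concentrations from 100 uM in 0.5% DMSO. APOA5 mRNA was quantified by TaqMan qRT-PCR, normalized to ACTB, GAPDH and POLR2A, and fitted bidirectionally against DMSO.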
# [15] = read-out: Apoptosis regulator Bcl-2 (Homo sapiens) (UniProt P10415); assay: LTEA_HepaRG_BCL2: Life Technologies and Expression Analysis (LTEA) Assay for Bcl-2 gene using HepaRG (AID 2283475)
# Procedure, shortened: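 Each chemical was tested in duplicate on HepaRG cultures held in serum-free induction medium for 48 h, highest concentration 100 uM with half-log dilutions. Transcript levels came from multiplexed qRT-PCR, normalised to housekeeping genes; activity was scored in either direction relative to DMSO.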
# [16] = read-out: Bcl-2 (BID) gene, BID (gene 637); assay: LTEA_HepaRG_BID: Life Technologies and Expression Analysis (LTEA) Assay for Bcl-2 (BID) gene using HepaRG (AID 2283476)
# Procedure, shortened: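 Assay used HepaRG hepatic cells treated 48 h in serum-free medium with half-log dilutions from 100 uM. Endpoint: BID mRNA, qRT-PCR, normalized to ACTB/GAPDH/POLR2A.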
# Caspase-3 (Homo sapiens) = Caspase-3 (Homo sapiens) (UniProt P42574); assay: LTEA_HepaRG_CASP3: Life Technologies and Expression Analysis (LTEA) Assay for cysteine-aspartic acid protease (CASP3) using HepaRG (AID 2283477)
# Caspase-3 (Homo sapiens), sequence (P42574 whole entry, looked up): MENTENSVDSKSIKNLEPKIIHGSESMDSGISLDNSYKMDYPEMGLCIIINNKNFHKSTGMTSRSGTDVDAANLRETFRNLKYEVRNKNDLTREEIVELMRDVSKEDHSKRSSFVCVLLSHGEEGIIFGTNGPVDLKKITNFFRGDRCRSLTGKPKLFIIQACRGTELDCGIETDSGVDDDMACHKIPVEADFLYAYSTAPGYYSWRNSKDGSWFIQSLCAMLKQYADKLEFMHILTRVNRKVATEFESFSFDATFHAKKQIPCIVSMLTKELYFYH
# Procedure, shortened: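 Differentiated human HepaRG cells in serum-free induction medium were exposed 48 h to 8-point half-log concentrations from 100 uM (0.5% DMSO vehicle). CASP3 mRNA was measured by qRT-PCR, normalised to ACTB, GAPDH and POLR2A, with bidirectional fitting against DMSO.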
# [17] = read-out: Cytochrome P450 (CYP24A1), CYP24A1 (gene 1591); assay: LTEA_HepaRG_CYP24A1: Life Technologies and Expression Analysis (LTEA) Assay for Cytochrome P450 (CYP24A1) using HepaRG (AID 2283478)
# Procedure, shortened: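 Differentiated HepaRG cells, pre-cultured 48 h, were exposed in duplicate for 48 h in serum-free induction medium to 8 half-log concentrations (top 100 uM, 0.5% DMSO). CYP24A1 mRNA was quantified by TaqMan qRT-PCR, normalized to ACTB/GAPDH/POLR2A, fitted bidirectionally versus DMSO.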
# [18] = read-out: Cytochrome P450 (CYP1A2), CYP1A2 (gene 1544); assay: LTEA_HepaRG_CYP1A2: Life Technologies and Expression Analysis (LTEA) Assay for Cytochrome P450 (CYP1A2) using HepaRG (AID 2283479)
# Procedure, shortened: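 Differentiated human HepaRG cells in serum-free induction medium were exposed in duplicate for 48 h to 8-point half-log concentrations up to 100 uM in 0.5% DMSO. CYP1A2 mRNA measured by qRT-PCR, normalized to ACTB, GAPDH, POLR2A; bidirectional fit vs DMSO.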
# BCL2L11 (gene 10018) = assay: LTEA_HepaRG_BCL2L11: Life Technologies and Expression Analysis (LTEA) Assay for Bcl-2 (BCL2L11) gene using HepaRG (AID 2283473)
# Procedure, shortened: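 Differentiated human HepaRG cells in serum-free induction medium were exposed in duplicate for 48 h to eight concentrations (top 100 uM, half-log steps, 0.5% DMSO). BCL2L11 mRNA was quantified by TaqMan qRT-PCR, normalized to ACTB/GAPDH/POLR2A, bidirectional fit versus DMSO.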
# Broad substrate specificity ATP-binding cassette transporter ABCG2 (Homo sapiens), sequence (Q9UNQ0 whole entry, looked up): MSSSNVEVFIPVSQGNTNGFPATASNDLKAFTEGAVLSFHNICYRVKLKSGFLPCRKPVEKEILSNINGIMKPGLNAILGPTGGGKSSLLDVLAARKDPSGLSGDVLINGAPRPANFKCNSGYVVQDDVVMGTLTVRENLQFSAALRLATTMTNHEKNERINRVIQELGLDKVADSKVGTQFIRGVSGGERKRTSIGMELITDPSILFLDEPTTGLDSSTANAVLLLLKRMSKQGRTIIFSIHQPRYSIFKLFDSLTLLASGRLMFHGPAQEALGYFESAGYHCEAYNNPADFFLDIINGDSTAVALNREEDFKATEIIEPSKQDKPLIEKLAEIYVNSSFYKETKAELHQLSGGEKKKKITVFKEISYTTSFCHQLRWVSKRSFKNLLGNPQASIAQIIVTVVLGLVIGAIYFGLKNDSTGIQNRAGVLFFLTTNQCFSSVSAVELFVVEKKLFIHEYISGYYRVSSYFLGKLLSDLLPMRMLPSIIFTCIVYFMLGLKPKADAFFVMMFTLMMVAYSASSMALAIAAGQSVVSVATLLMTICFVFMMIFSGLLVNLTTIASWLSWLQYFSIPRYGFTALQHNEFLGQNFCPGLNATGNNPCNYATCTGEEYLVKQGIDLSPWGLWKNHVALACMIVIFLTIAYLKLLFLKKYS
# Apoptosis regulator Bcl-2 (Homo sapiens), sequence (P10415 whole entry, looked up): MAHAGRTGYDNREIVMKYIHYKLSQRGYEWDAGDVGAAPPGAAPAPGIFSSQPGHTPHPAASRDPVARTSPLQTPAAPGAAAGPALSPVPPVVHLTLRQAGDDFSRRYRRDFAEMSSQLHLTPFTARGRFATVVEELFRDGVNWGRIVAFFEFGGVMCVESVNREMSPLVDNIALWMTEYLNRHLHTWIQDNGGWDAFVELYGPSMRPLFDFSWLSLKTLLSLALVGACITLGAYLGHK
smiles,measurement,setting,value
O=C(O)C(F)(F)C(F)(F)C(F)(F)C(F)(F)C(F)(F)C(F)(F)C(F)(F)F,outcome,[1],inactive
same,outcome,[2],inactive
same,outcome,[3],inactive
same,outcome,[4],inactive
same,outcome,[5],inactive
same,outcome,[6],inactive
same,outcome,[7],inactive
same,AC50,[8],3.48 µM (active) and 8.37 µM (active)
same,AC50,[9],9.92 µM (active)
same,outcome,[9],inactive
same,outcome,[10],inactive
same,outcome,[11],inactive
same,outcome,[12],inactive
same,outcome,[13],inactive
same,outcome,[14],inactive
same,outcome,[15],inactive
same,outcome,[16],inactive
same,outcome,Caspase-3 (Homo sapiens),inactive
same,outcome,[17],inactive
same,outcome,[18],inactive
CC(C)(C)C(O)C(Oc1ccc(Cl)cc1)n1cncn1 (stereo not given),AC50,[1],4.64 µM (active) and 7.44 µM (active) and 3.5 µM (active)
same,outcome,[2],inactive
same,outcome,[3],inactive
same,AC50,[5],2.47 µM (active)
same,outcome,[5],inactive
same,outcome,[6],inactive
same,AC50,[7],73.6 µM (active) and 50 µM (active) and 34.1 µM (active)
same,AC50,[8],1.25 µM (active)
same,outcome,[8],inactive
same,outcome,[9],inactive
same,outcome,[10],inactive
same,outcome,[11],inactive
same,outcome,[12],inactive
same,AC50,[13],4.76 µM (active) and 9.92 µM (active) and 50 µM (active)
same,outcome,[15],inactive
same,outcome,[16],inactive
same,outcome,Caspase-3 (Homo sapiens),inactive
same,outcome,[17],inactive
same,AC50,[18],22.2 µM (active) and 36.8 µM (active) and 32.8 µM (active)
CCOC1Oc2ccc(OS(C)(=O)=O)cc2C1(C)C (stereo not given),AC50,[1],35.2 µM (active)
same,outcome,[2],inactive
same,AC50,[3],66.7 µM (active)
same,AC50,[4],73 µM (active)
same,outcome,[5],inactive
same,AC50,[6],28.2 µM (active)
same,AC50,[7],82.6 µM (active)
same,AC50,[8],60.8 µM (active)
same,AC50,[9],43.6 µM (active)
same,outcome,[10],inactive
same,outcome,[11],inactive
same,outcome,[12],inactive
same,AC50,[13],72.3 µM (active)
same,outcome,BCL2L11 (gene 10018),inactive
same,AC50,[15],82.1 µM (active)
same,outcome,[16],inactive
same,outcome,Caspase-3 (Homo sapiens),inactive
same,outcome,[17],inactive
same,AC50,[18],73.3 µM (active)
ClC1C(Cl)C(Cl)C(Cl)C(Cl)C1Cl (stereo not given),AC50,[1],1.54 µM (active) and 4.45 µM (active)
same,outcome,[2],inactive
same,outcome,[3],inactive
same,AC50,[5],3.62 µM (active)
same,AC50,[6],3.28 µM (active)
same,outcome,[6],inactive
same,outcome,[7],inactive
same,outcome,[8],inactive
same,outcome,[9],inactive
same,outcome,[10],inactive
same,outcome,[11],inactive
same,outcome,[12],inactive
same,AC50,[13],19.5 µM (active)
same,outcome,[13],inactive
same,outcome,[15],inactive
same,outcome,[16],inactive
same,outcome,Caspase-3 (Homo sapiens),inactive
same,outcome,[17],inactive
same,outcome,[18],inactive
CCC(C)Nc1c([N+](=O)[O-])cc(C(C)(C)C)cc1[N+](=O)[O-] (stereo not given),AC50,[1],13 µM (active)
same,outcome,[2],inactive
same,outcome,[3],inactive
same,AC50,[5],17.8 µM (active)
same,AC50,[6],22 µM (active)
same,outcome,[7],inactive
same,outcome,[8],inactive
same,outcome,[9],inactive
same,outcome,[10],inactive
same,outcome,[11],inactive
same,outcome,[12],inactive
same,AC50,[13],50 µM (active)
same,outcome,[14],inactive
same,outcome,[15],inactive
same,outcome,[16],inactive
same,outcome,Caspase-3 (Homo sapiens),inactive
same,outcome,[17],inactive
same,outcome,[18],inactive
